Source: PubChem
TRHR ag: agonists of human TRH receptor; P34981; TRHR cells, calcium flux fluo-8, FDSS agonist mode; activation, % at 2 µM; 360,000 compounds, 0.18% hits; AID 493084; also: 0% is about no effect
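Read-out: compound-evoked intracellular calcium rise in TRHR cells, fluo-8 dye, kinetic FDSS fluorescence at 1 s/cycle following a 10-cycle baseline. Cells cultured overnight before dye loading (30 min–1.5 h, RT).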
D1 potentiator: enhances dopamine response at the human D1 receptor. HEK293 TREx D1 cells, calcium flux, dopamine EC20 potentiation. potentiation, % at 10 µM. AID 504651. 360,000 compounds, 0.036% hits. P21728; in the data active = potentiation above about 30%; also: 0% is about no effect
Target sequence (P21728 whole entry, looked up): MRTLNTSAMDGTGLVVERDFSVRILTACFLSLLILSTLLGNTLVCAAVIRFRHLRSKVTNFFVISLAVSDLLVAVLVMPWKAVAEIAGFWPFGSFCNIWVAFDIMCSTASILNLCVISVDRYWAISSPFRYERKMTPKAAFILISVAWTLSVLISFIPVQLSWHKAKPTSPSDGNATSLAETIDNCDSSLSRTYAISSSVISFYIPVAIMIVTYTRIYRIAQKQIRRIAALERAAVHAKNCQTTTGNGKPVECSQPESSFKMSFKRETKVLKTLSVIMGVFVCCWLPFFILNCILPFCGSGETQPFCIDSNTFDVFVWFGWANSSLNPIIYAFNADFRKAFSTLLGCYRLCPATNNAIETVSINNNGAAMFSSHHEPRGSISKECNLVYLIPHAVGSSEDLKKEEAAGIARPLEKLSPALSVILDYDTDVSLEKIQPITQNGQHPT
D1 antagonist: human D1 dopamine receptor antagonism; P21728; HEK293 TREx D1 cells, calcium flux, dopamine EC80; stronger effect = lower value; 360,000 compounds, 3.2% hits; activity change, negative = inhibition, % at 10 µM; AID 504652; in the data active = activity change below about -30%; also: % is scaled to controls: 0 for no effect and ±100 for the full control effect
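Tetracycline-induced HEK293 Trex D1 cells, force-coupled to calcium, dye-loaded; compounds added and read 180 s, then EC80 dopamine added and calcium flux tracked kinetically another 180 s.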
TRHR enhancer: allosterically enhances the human TRH receptor; AID 493056; enhancement, % at 2 µM; TRHR cells, fluo-8 calcium fluorescence, EC20 TRH enhancement; 360,000 compounds, 0.66% hits; P34981; in the data active = enhancement above about 30%; also: 0% is about no effect
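Enhancer read-out: after compound pinning and an initial kinetic agonist-mode read, an EC20 of TRH (10 nM final) was injected and fluo-8 calcium signal (Ex 480/Em 530) followed at 1 s/cycle for 100 cycles in TRHR-expressing cells.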
D1 agonist: agonists of human D1 dopamine receptor; P21728; activation, % at 2 µM; 360,000 compounds, 1% hits; HEK293 T-REx D1 cells, calcium flux, agonist mode; also: 0% is about no effect
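Inducible HEK293 T-REx D1 cells, force-coupled to calcium signalling, were plated at 4000 cells/well with tetracycline and held overnight at 30 C. After no-wash calcium dye loading, compound-evoked calcium rise over 180 s flagged agonists.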
Active calls of the source: *; · = not tested or not shown. Only some compounds are listed: those with a hit (about 4.6% of all), similar ones and a draw of the others. Rule as the data show it, unless noted: active = activation above about 30%; inactive = the rest.

SMILES	TRHR ag	D1 potentiator	D1 antagonist	TRHR enhancer	D1 agonist
CCc1cccc(C)c1NC(=O)CSc1nc2ccccc2n1CC(=O)N(C)C	0	-2	-35*	-6	0
COc1ccccc1-c1cc(C2CC2)nc(N)c1C#N	-1	0	11	6	3
CN(C(=O)COC(=O)CSc1ccc([N+](=O)[O-])cc1)c1ccccc1	0	·	-47*	0	12
Cc1ccc(NC(=O)CSc2nc3ccccc3nc2Cc2ccccc2F)cc1F	-1	1	11	9	8
Cc1c(O)ccc(C(=O)CN2CCN(c3ccccc3)CC2)c1O	1	-5	4	13	3
CN(C(=O)COC(=O)c1ccc2ccccc2n1)C1CCS(=O)(=O)C1 (stereo unspecified)	0	-3	10	4	2
O=C(c1ccc(S(=O)(=O)NCC2CCCO2)cc1)N1CCc2ccccc21 (stereo unspecified)	-1	-6	-51*	0	13
Cc1ccc(C(C)C)c(OCC(=O)Nc2nc3c(s2)CCCC3)c1	1	6	15	2	2
c1ccc(CN2OCC3Cn4c(nc5ccccc54)C32)cc1 (stereo unspecified)	0	-3	33	-2	2
CCN(C(=O)[C@@H]1CCCN1C(=O)c1cccs1)c1nc2cc(Cl)ccc2s1	0	-6	-18	8	2
Cc1occc1C(=O)N(C)CC1CCCN(CCc2ccccc2F)C1 (stereo unspecified)	-1	-5	-32*	18	3
Cc1cccc(NC(=O)CSc2nc3c([nH]c4ccccc43)c(=O)n2-c2ccc(F)cc2)c1C	-1	1	-33*	3	2
Cc1cc2c3ccccc3ncn2n1	-1	7	-39*	6	3
Cc1ccc(/C=[N+](\[O-])c2ccc(N(C)C)cc2)c2nsnc12	16	3	-5	-3	37*
CCc1cc2c(COC(=O)c3c(C)noc3C)cc(=O)oc2cc1O	-1	-6	6	33*	4
CC(C)(C)/C(O)=C/c1nc2ccccc2[nH]c1=O	1	-1	-7	5	45*
Cc1ccc([N+](=O)[O-])cc1S(=O)(=O)n1ccnc1C	0	-3	19	19	4
Cc1ccc(-c2noc(C3CCCN(C(=O)c4c(F)cccc4F)C3)n2)cc1 (stereo unspecified)	-1	-3	-10	-5	3
CC(=O)c1ccc(NC2=NS(=O)(=O)c3ccccc32)cc1	0	-1	-8	0	1
Cc1ccccc1NC(=O)COC(=O)c1cccnc1	0	6	-16	-2	3
CCOc1ccc(N2CC(c3nc4ccccc4n3Cc3cccc(Cl)c3)CC2=O)cc1 (stereo unspecified)	1	1	-34*	0	3
CC(C)[C@H](Nc1ccc(S(=O)(=O)N2CCOCC2)cc1[N+](=O)[O-])C(=O)OCC(N)=O	0	-7	-74*	4	2
O=C(CCN1C(=O)/C(=C\c2ccccc2)SC1=S)NCCCN1CCOCC1	-1	1	26	4	0
Cc1cc(C)c(S(=O)(=O)Nc2ccc3oc(C)c(C(=O)OC(C)C)c3c2)cc1C	1	0	-9	-3	3
CC1(C)CC(C(N)=S)CCO1 (stereo unspecified)	0	-7	-37*	7	1
SMILES	TRHR ag	D1 potentiator	D1 antagonist	TRHR enhancer	D1 agonist
Cc1nc(/C(N)=N/OC(=O)c2ccc(Cl)cc2)c(C(F)(F)F)o1	-1	-1	-35*	-5	-1
CC(C)(c1ccccc1)c1ccc(OCCn2cnc3ccccc3c2=O)cc1	9	6	5	2	33*
Cc1ccc(C(=O)Nc2cccc(C(=O)NCc3ccccc3)c2)cc1	-1	-12	-10	-7	2
Cc1onc(-c2c(F)cccc2Cl)c1C(=O)c1ccccc1O	0	-11	-41*	-4	9
O=C1c2ccccc2S(=O)(=O)N1CC1CC(c2ccccc2)=NO1 (stereo unspecified)	-1	-6	-34*	-5	0
Cc1ccc(C(=O)N2CCN(c3cccc(Cl)c3)CC2)cc1C	0	-1	-32*	4	2
Cc1cc(Br)ccc1NC(=O)CCSc1ccccc1	1	-2	1	0	1
Cc1ccc(-c2nnc(Nc3cccc(Br)c3)c3ccccc23)cc1S(=O)(=O)N1CCN(C)CC1	0	-5	-2	-1	1
O=C(Nc1cccc(F)c1)Nc1cnccn1	0	-6	-31*	17	6
CCCCc1n[nH]c2c1/C(=N/OCC)CC(C)(C)C2	-1	35*	62	6	62*
O=c1ccc2c(-c3ccccc3)c3ccc(O)cc3oc-2c1	0	8	-4	5	0
CCOC(=O)CSc1nc2sc3c(c2c(=O)n1-c1ccccc1)CC(C(C)C)OC3 (stereo unspecified)	1	1	-14	-1	1
Cc1cccc(NS(=O)(=O)c2cccc(C(=O)N3CCN(c4ccccn4)CC3)c2)c1	0	-7	-3	-5	3
O=c1cc(-c2c(F)c(F)c(F)c(F)c2F)oc2ccccc12	1	-1	-1	-4	10
COc1ccccc1NS(=O)(=O)c1ccc(C(=O)N2CCCC(C(F)(F)F)C2)cc1 (stereo unspecified)	-1	0	4	-9	17
Cc1cc(C(=O)N2CC=C(c3ccccc3)CC2)c2ccccc2n1	0	-3	-41*	0	2
Cc1ccc2nc(N(Cc3cccnc3)C(=O)COc3ccccc3)sc2c1	0	-3	·	7	11
O=C(CSc1nnnn1Cc1ccccc1)Nc1ccccc1	1	-12	-10	-4	2
CC(C)N(Cc1ccccc1)C(=O)Cn1ncc2c3ccccc3n(Cc3ccccc3)c2c1=O	2	-4	-23	-4	5
CCCc1sc(N)nc1-c1ccc(C)cc1	0	-4	-60*	5	4
Cc1cc(C)nc(SCC(=O)N/N=C/c2cccnc2)n1	1	6	10	7	1
CCC(=NCCc1c(C)[nH]c2ccc(OC(F)(F)F)cc12)C1=C(O)CC(c2ccccc2)CC1=O (stereo unspecified)	0	-3	-12	1	5
O=C(COC(=O)CNC(=O)c1ccccc1)Nc1cc(C(F)(F)F)ccc1Cl	1	2	5	-1	0
CC1Cc2cc(S(=O)(=O)CCC(=O)N3CCN(c4ccccc4)CC3)ccc2N1C(=O)C1CC1 (stereo unspecified)	0	-11	-31*	-2	7
C=C(C)CSc1nc2sc3c(c2c(=O)n1-c1ccc(OC)cc1)CCN(C)C3	-1	-3	2	4	1
CCc1ccccc1Nc1cc(C(=O)NCCCN(C)C2CCCCC2)c2ccccc2n1	6	2	-23	-6	35*
O=C(Oc1ccc(-c2nnco2)cc1)c1ccc(Br)o1	-1	-3	9	-2	8
